Tgondii IFNg: inhibitors of Toxoplasma gondii growth with IFN-gamma; Toxoplasma gondii growth in IFN-gamma-treated host cells; active compounds read low; activity change, negative = inhibition, % (test concentration not listed); 69,000 compounds, 3.8% hits; AID 1259416; in the data active means activity change below about -70%, passing the limit was not always enough;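 further: host cells are HeLa cells infected with Toxoplasma gondii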
Starred values were filed as active, the others as inactive; ! = repeats disagree. Shown is part of a subset that was picked to be rich in hits.

Cc1cc(Cl)ccc1OCCCC(=O)NO was read as Tgondii IFNg -82.5*.
Screening COc1ccc(-c2nc(N(C)Cc3ccco3)c3ccccc3n2)cc1 returned Tgondii IFNg -26.9.
Screening Cn1cc(CCC(=O)N2CCC(c3n[nH]c(=O)n3-c3ccccc3)CC2)cn1 returned Tgondii IFNg 14.8.
For O=C(OCc1ccccc1)N1CCOCCN(C(=O)OCc2ccccc2)CCOCC1 the results were Tgondii IFNg -15.0.
Screening COc1ccc(C(=O)NCCc2sc(-c3ccc(F)cc3)nc2C)cc1 returned Tgondii IFNg -21.7.
COc1ccc(-c2nc3c(s2)CN(S(=O)(=O)c2cccc(F)c2)CC3)cc1OC was read as Tgondii IFNg 28.7.
CCCCC(=O)O[C@H]1CC[C@H]2[C@@H]3CCc4cc(O)ccc4[C@H]3CC[C@]12C was read as Tgondii IFNg -35.0.
Screening CN(C)C[C@@H]1CCC[C@@H]2CN(Cc3ccn(C)n3)C[C@H]21 returned Tgondii IFNg -65.7.
`O=C(NCc1cccc(Cl)c1)c1ccc2c(c1)CCC(=O)N2Cc1ccccc1` gave Tgondii IFNg -99.5*.
C=CCN1CC(c2nc3ccccc3n2CC(=O)N(c2ccccc2)C(C)C)CC1=O (stereo not given) was read as Tgondii IFNg -22.5.
For COc1ccc(S(=O)(=O)Nc2ccc3c(c2)C(=O)N([C@@H](C)CO)C[C@@H](C)[C@@H](CN(C)S(=O)(=O)c2ccc(Cl)cc2)OCCCC[C@@H](C)O3)cc1 the results were Tgondii IFNg -136.7*.
For CCc1ccc(CN(Cc2ccncc2)Cc2ccc(F)cc2)nc1 the results were Tgondii IFNg -0.3.
`CC1(C)C2CC[C@]3(C)C(C(=O)C=C4[C@H]5C[C@@](C)(C(=O)O)CC[C@]5(C)CC[C@]43C)[C@@]2(C)CC[C@@H]1O` (stereo not given in full) gave Tgondii IFNg 7.9.
For FC(F)(F)c1cccc(-c2ccc(-c3cccc(C(F)(F)F)c3)o2)c1 the results were Tgondii IFNg -10.5.
`O=C1CSC(=Nc2cccc(C(F)(F)F)c2)N1Cc1ccccc1` gave Tgondii IFNg -67.9.
Screening CC(C)OCc1ncn2c1CN(C(=O)COc1ccccc1)CCC2 returned Tgondii IFNg -41.0.
For Cc1ccc2[nH]nc(C(=O)N3CCCC(N)CC3)c2c1 (stereo not given) the results were Tgondii IFNg -39.6.
Cc1nc(N2CCCC2)nc2c1CCN(S(=O)(=O)c1ccccc1)CC2 was read as Tgondii IFNg -49.5.
CN(C(=O)CSc1ccc(C(F)(F)F)cn1)c1c2c(nn1C)CCCC2 was read as Tgondii IFNg -25.9.
CCOc1ccc(-c2cnc(-c3nccn3CC)[nH]2)cc1OCC was read as Tgondii IFNg -80.6*.
For CC(C)n1c2ccccc2c2c1cc(C(=O)NCc1cccs1)n2C(=O)N(C)C the results were Tgondii IFNg -22.9.
COc1ccc(/C=C/c2nn3c(-c4ccc(OC)c(OC)c4)nnc3s2)cc1 was read as Tgondii IFNg -100.9*.
Screening COCC1(C(=O)NCCS(=O)(=O)N2CCCC2)CCC1 returned Tgondii IFNg 50.3.
For CCN(C(=O)c1nc2c(s1)CCCN2c1ncccn1)C(C)C the results were Tgondii IFNg -21.7.
`CCCC(C(=O)N1CCCn2cncc2C1)n1cccc1` (stereo not given) gave Tgondii IFNg -7.8.
For CN(C)C(=O)c1cccc(C2CN(C(=O)OC(C)(C)C)CCN2)c1 (stereo not given) the results were Tgondii IFNg 3.3.
CN1CCN(CCO)C(=O)C12CCN(C(=O)c1ccn[nH]1)CC2 was read as Tgondii IFNg 7.2.
`CC(C)c1ccc2c(c1)C(N1CCN(CCO)CC1)Cc1ccc(F)cc1S2` (stereo not given) gave Tgondii IFNg -66.0.
For FC(F)(F)c1ccnc(NCCNc2ncccc2C(F)(F)F)n1 the results were Tgondii IFNg 49.3.
Screening CCOCC1CN(C(=O)[C@H]2CCCO2)Cc2nnn(CC3CC3)c21 (stereo not given in full) returned Tgondii IFNg 17.5.
For C[C@@H]1CN([C@@H](C)CO)C(=O)Cc2cc(NC(=O)C3CCCCC3)ccc2O[C@H]1CN(C)Cc1ccc(Cl)c(Cl)c1 the results were Tgondii IFNg -33.4.
Cc1cccc(-c2nc(Cn3nnc(C(=O)NCc4ccc(C(C)C)cc4)c3C)c(C)o2)c1 was read as Tgondii IFNg -89.4*.
`CCOc1ccc(Cc2nccc3cc(OCC)c(OCC)cc23)cc1OCC` gave Tgondii IFNg -83.0*.
Screening O=C(Nc1cc(C(F)(F)F)ccc1N1CCCC1)c1ccc2c(c1)CCO2 returned Tgondii IFNg 29.2.
`CCCS(=O)(=O)c1ccc2nc(NC(=O)OC)[nH]c2c1` gave Tgondii IFNg -47.2.
For Cn1c(C#N)ccc1-c1ccc2c(c1)C(C)(C)OC(=S)N2 the results were Tgondii IFNg -82.8*.
`Cc1ccsc1[C@@H]1CCN(Cc2c(C)nn(C)c2Cl)C[C@H]1O` gave Tgondii IFNg -3.3.
OC(CSc1cccs1)CN1CCN(C(c2ccccc2)c2ccccc2)CC1 (stereo not given) was read as Tgondii IFNg -94.1*.
For O=C(c1ccc(/C=C/c2n[nH]c3ccccc23)cc1)N1CCNCC1 the results were Tgondii IFNg -67.5.
For CC(=O)NC12CC3CC(C1)CC(C(=O)NC(C)CCc1ccc(F)cc1)(C3)C2 (stereo not given) the results were Tgondii IFNg 7.9.
Screening CCOc1nc(Nc2ccc(C(C)C)cc2)nc(NC2CCCCC2)n1 returned Tgondii IFNg -87.0*.
For Cc1ccccc1S(=O)(=O)N1C[C@@H]2N[C@H](C1)C2c1ccc(-c2cccc(C#N)c2)cc1 (stereo not given in full) the results were Tgondii IFNg -70.9*!.
CN1CCC(Nc2ncc3ncnc(Nc4ccc(F)c(Cl)c4)c3n2)CC1 was read as Tgondii IFNg -30.2.
For Cc1cccc(-c2nc(Cn3nnc(-c4nc(-c5ccc(F)cc5)no4)c3C)c(C)o2)c1 the results were Tgondii IFNg 1.1.
For O=C(CN1C(=O)CCc2cc(S(=O)(=O)N3CCCCC3)ccc21)Nc1ccc2c(c1)OCCO2 the results were Tgondii IFNg -13.6.
For Cc1cc(C)n(Cc2nc(-c3ccc(NC(=O)c4ccc(F)cc4Cl)cc3)oc2C)n1 the results were Tgondii IFNg 65.6.
Screening Cc1cccc(S(=O)(=O)N2CCC3(CC2)Nc2ccc(C)c(C)c2-n2cccc23)c1 returned Tgondii IFNg 10.5.
`COc1ccc(-c2nc(Nc3ccc(Cl)cc3)c3ccccc3n2)cc1` gave Tgondii IFNg -42.3.
For CCOc1cccc(C2c3[nH]c4ccccc4c3CCN2C(=O)c2cccc(Cl)c2)c1 (stereo not given) the results were Tgondii IFNg -122.5*.
Screening COc1ccccc1C1(O)CCCN(CC(O)c2ccc(C)cc2)C1 (stereo not given) returned Tgondii IFNg -41.6.
Screening CCN1c2cc(C)ccc2-n2cccc2C12CCN(C(=O)Nc1ccc(F)c(Cl)c1)CC2 returned Tgondii IFNg 0.2.
Cc1ccc(CNC2=NCCNC23CCN(S(=O)(=O)c2ccc(Cl)s2)CC3)cc1 was read as Tgondii IFNg -34.3.
`Cc1cccc(N2CCN(c3nc(-c4ccc(Cl)cc4)nc4ccccc34)CC2C)c1` (stereo not given) gave Tgondii IFNg 0.2.
Screening CCn1c(C2CCCN(C(=O)c3cc(C(C)C)oc3C)C2)n[nH]c1=O (stereo not given) returned Tgondii IFNg 3.2.

Assay outcomes: PubChem BioAssay, Broad Institute
